Laboratory results taken from PubChem BioAssay (EPA / NIEHS).
Results filed as inconclusive are left out. Active and inactive are the calls of the source. Rule for the calls: active = hit-call score of the fitted dose curve at least 0.9, where 1 is the maximum; inconclusive = response in the unintended direction; inactive = score below 0.9.

What follows are molecules tested against sheep Cyclooxygenase-2 (Cox2), PTGS2 (gene 443460) (UniProt P79208) (assay: NVS_ENZ_oCOX2: NovaScreen (NVS) Enzymatic Assay for sheep Cyclooxygenase-2 (Cox2) (AID 2283231)).
Sequence of sheep Cyclooxygenase-2 (Cox2), PTGS2 (gene 443460) (P79208 whole entry, looked up): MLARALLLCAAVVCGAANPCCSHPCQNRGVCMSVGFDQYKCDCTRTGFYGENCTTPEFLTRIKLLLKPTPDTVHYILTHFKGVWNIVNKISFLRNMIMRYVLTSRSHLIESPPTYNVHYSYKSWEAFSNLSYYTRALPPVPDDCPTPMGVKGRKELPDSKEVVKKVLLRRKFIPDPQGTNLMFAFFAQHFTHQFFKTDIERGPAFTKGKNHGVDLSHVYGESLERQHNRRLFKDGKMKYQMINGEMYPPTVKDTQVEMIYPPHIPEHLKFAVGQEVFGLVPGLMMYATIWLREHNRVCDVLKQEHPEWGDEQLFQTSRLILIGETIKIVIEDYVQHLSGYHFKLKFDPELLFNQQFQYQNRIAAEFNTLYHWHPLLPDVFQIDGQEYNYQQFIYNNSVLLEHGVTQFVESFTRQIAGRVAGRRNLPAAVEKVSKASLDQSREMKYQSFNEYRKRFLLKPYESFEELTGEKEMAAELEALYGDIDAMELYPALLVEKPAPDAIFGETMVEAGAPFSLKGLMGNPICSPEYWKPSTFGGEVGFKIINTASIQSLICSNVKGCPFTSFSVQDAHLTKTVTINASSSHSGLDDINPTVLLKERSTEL
Protocol: NVS_ENZ_oCOX2 is a biochemical, single-readout assay that uses extracted gene-proteins from Ovine placenta in a tissue-based cell-free assay. Measurements were taken 0.66 hour after chemical dosing in a 96-well plate.NVS_ENZ_oCOX2 is one of one assay component(s) measured or calculated from the NVS_ENZ_oCOX2 assay. It is designed to make measurements of enzyme activity, a form of enzyme reporter, as detected with absorbance signals by Colorimetric technology.Data from the assay component NVS_ENZ_oCOX2 was analyzed into 1 assay endpoint. This assay endpoint, NVS_ENZ_oCOX2, was analyzed in the positive analysis fitting direction relative to DMSO as the negative control and baseline of activity. Using a type of enzyme reporter, loss-of-signal activity can be used to understand changes in the enzymatic activity as they relate to the gene PTGS2. Furthermore, this assay endpoint can be referred to as a primary readout, because this assay has produced multiple assay endpoints where this one serves a enzymatic activity function. To generalize the intended target to other relatable targets, this assay endpoint is annotated to the oxidoreductase intended target family, where the subfamily is cyclooxygenase.
Binding assays used specific radioligands (tritiated, iodinated) with non-radioactive competitive displacement ligands in agonist or antagonist protocols (as indicated) and various reference compounds and inhibitors to titrate specific binding to receptors and transporters. Most enzyme assays (CYPs, kinases, phosphatases, proteases, HDACs) used recombinant protein and specific substrates (fluorescence mostly, some colorimetric and radioactive) and inhibitors, followed by a biochemical separation of substrate and product. All assays for the biochemical HTS were initially run in duplicate at a single concentration (10 uM for CYP450 assays and 25 uM for all others). Assay-chemical combinations meeting a pre-defined threshold (e.g., 30% inhibition and other criteria defined below) were then run in singleton concentration-response format with maximum concentration of 20 uM for CYPs and 50 uM for all others. Each assay was run with positive and negative controls, and concurrent controls on every plate. The follow-up (secondary) screen tested active chemical-pairs in concentration series, as well as a few additional assays not tested in the primary screen, some selected negative inactives, and several cases re-run in the concentration series for confirmatory purposes.

Structure (SMILES) | outcome | AC50
O=c1[nH]c(=O)[nH]c(=O)[nH]1 | inactive | 
COc1cc(OC)nc(NC(=O)NS(=O)(=O)c2ncccc2C(=O)N(C)C)n1 | inactive | 
ClC1(Cl)C2(Cl)C3(Cl)C4(Cl)C(Cl)(Cl)C5(Cl)C3(Cl)C1(Cl)C5(Cl)C24Cl (stereo not given) | inactive | 
CC(C)(C)c1cc(O)ccc1O |  | 6.85 µM (active)
CC(C)(OO)c1ccccc1 |  | 6.28 µM (active)
CC(C)(C)CC(C)(C)c1ccc(O)cc1 | inactive | 
CC12CC1(C)C(=O)N(c1cc(Cl)cc(Cl)c1)C2=O (stereo not given) |  | 3.77 µM (active)

Each molecule was assayed on rat Monoamine Oxidase, MAO-A, Peripheral (MAOAP), gene 29253 (assay: NVS_ENZ_rMAOAP: NovaScreen (NVS) Enzymatic Assay for rat Monoamine Oxidase, MAO-A, Peripheral (MAOAP) (AID 2283237)).
Protocol: NVS_ENZ_rMAOAP is a biochemical, single-readout assay that uses extracted gene-proteins from Rat liver mitochondrial membranes in a tissue-based cell-free assay. Measurements were taken 1.17 hours after chemical dosing in a 96-well plate.NVS_ENZ_rMAOAP is one of one assay component(s) measured or calculated from the NVS_ENZ_rMAOAP assay. It is designed to make measurements of enzyme activity, a form of enzyme reporter, as detected with scintillation counting signals by Lysate-based radiodetection technology.Data from the assay component NVS_ENZ_rMAOAP was analyzed into 1 assay endpoint. This assay endpoint, NVS_ENZ_rMAOAP, was analyzed in the positive analysis fitting direction relative to DMSO as the negative control and baseline of activity. Using a type of enzyme reporter, loss-of-signal activity can be used to understand changes in the enzymatic activity as they relate to the gene Maoa. Furthermore, this assay endpoint can be referred to as a primary readout, because this assay has produced multiple assay endpoints where this one serves a enzymatic activity function. To generalize the intended target to other relatable targets, this assay endpoint is annotated to the oxidoreductase intended target family, where the subfamily is monoamine oxidase.
Binding assays used specific radioligands (tritiated, iodinated) with non-radioactive competitive displacement ligands in agonist or antagonist protocols (as indicated) and various reference compounds and inhibitors to titrate specific binding to receptors and transporters. Most enzyme assays (CYPs, kinases, phosphatases, proteases, HDACs) used recombinant protein and specific substrates (fluorescence mostly, some colorimetric and radioactive) and inhibitors, followed by a biochemical separation of substrate and product. All assays for the biochemical HTS were initially run in duplicate at a single concentration (10 uM for CYP450 assays and 25 uM for all others). […] Each assay was run with positive and negative controls, and concurrent controls on every plate. […]

Structure (SMILES) | AC50 | outcome
CC(=O)[O][Hg][c]1ccccc1 | 1.13 µM (active) | 
CCN1CCC2(CC1)COc1cc3c(cc12)N(C(=O)c1ccc(-c2ccc(-c4nnc(C)o4)cc2C)cc1)CC3 | 23.4 µM (active) | 
CC12CC1(C)C(=O)N(c1cc(Cl)cc(Cl)c1)C2=O (stereo not given) |  | inactive
